From PubChem
The list is not random: actives were taken first. Their share in the collection is about 19%.
S-ASM inh: human S-ASM enzyme inhibition | placental ASM, HMU-PC fluorogenic substrate, 60 min | hit rate 0.006% among 340,000 | P17405 | Potency, µM (top dose mostly 57.5 µM), without a hit: top-dose activity change, negative = inhibition, hits mostly inhibitors; also: potency is read from the fitted curve at half-maximal effect
Target sequence (P17405 47-631 limits assumed): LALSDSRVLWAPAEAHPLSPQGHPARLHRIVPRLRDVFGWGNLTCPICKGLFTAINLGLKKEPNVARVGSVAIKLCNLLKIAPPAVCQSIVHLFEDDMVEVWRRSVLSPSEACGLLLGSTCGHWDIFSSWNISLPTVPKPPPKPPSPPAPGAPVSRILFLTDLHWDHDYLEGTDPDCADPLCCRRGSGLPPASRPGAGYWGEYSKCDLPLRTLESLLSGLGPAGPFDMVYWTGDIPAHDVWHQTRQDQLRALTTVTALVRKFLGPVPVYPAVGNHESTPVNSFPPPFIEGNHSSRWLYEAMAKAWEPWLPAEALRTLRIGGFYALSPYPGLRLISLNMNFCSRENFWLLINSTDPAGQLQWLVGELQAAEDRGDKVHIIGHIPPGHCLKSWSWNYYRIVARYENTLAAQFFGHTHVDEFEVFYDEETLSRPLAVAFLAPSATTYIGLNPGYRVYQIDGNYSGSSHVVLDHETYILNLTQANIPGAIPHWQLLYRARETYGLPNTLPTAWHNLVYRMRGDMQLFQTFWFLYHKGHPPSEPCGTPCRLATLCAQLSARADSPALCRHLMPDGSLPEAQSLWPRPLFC
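Fluorescence read-out (Ex 386 nm, Em 447 nm) after stopping the reaction at pH 10. Enzyme: ASM from human placenta; substrate HMU-PC0, 9 uM final; 60 min, 37 °C. Compound preincubation 10 min, ambient temperature.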
IL1B secr inh: blocks inflammasome-driven IL-1 beta release | THP-1 LPS/ATP IL-1B secretion, AlphaLISA, 16 h; stronger effect = lower value | AID 743279 | hit rate 4.7% among 360,000 | activity change, % at 57.5 µM; in the data active = activity change below about -50%; inconclusive = mostly about -30% to -49%; also: % is scaled to controls: 0 for no effect and ±100 for the full control effect
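Secreted IL-1B measured by AlphaLISA bead assay after 16 h compound exposure of THP-1 cells; compounds (final up to 57.5 uM) added 1 h before LPS (250 ng/mL) and ATP (1.25 mM) stimulation; lower signal means less secretion.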
HepG2 tox: HepG2 cytotoxicity, counter-screen for TGF-b inhibitors; HepG2 CAGA-GFP viability, ATP luminescence, 18 h; Potency, µM (top dose mostly 46.1 µM), without a hit: at the highest dose activity change, negative = cytotoxicity, usual class: cytotoxic; hit rate 0.76% among 410,000; also: potency is read from the fitted curve at half-maximal effect
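HepG2 CAGA-GFP cells (1000/well, DMEM with 1% FBS) received compound, then TGF-beta at 500 pg/mL final, and were incubated 18 hours at 37 degrees C. Viability was read by CellTiter-Glo luminescence. Media-only wells were set as complete cell-killing and DMSO as no toxicity.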
DT40 TDP1 CPT: DT40-hTDP1 cell growth loss with CPT. chicken DT40 Tdp1-/-;hTDP1 cells + 20 nM CPT, ATP luminescence, 48 h. Potency, µM (doses to about 46.2 µM), without a hit: top-dose activity change, negative = growth inhibition, hits mostly inhibitors. hit rate 12% among 420,000. AID 686979; also: potency is read from the fitted curve at half-maximal effect; % is scaled to controls: 0 for no effect and ±100 for the full control effect; nearly all actives have a fitted effect of over 55% in size
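Chicken DT40 Tdp1-/- cells complemented with human TDP1, 400 cells/well, exposed to compounds plus 20 nM camptothecin for at least 48 h at 37 C; viability read as ATP content by CellTiter-Glo luminescence.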
TGFb SMAD3 inh: inhibitors of TGF-b signaling | HepG2 CAGA-GFP TGF-b/SMAD3 reporter, GFP fluorescence, 18 h; TGF-beta stimulated, 500 pg/mL final | Potency, µM (series often up to 46.1 µM), inactives show top-dose activity, negative = inhibition, usual class: inhibitors | hit rate 1.2% among 410,000 | AID 588855; also: potency is read from the fitted curve at half-maximal effect; % is scaled to controls: 0 for no effect and ±100 for the full control effect; nearly all actives have a fitted effect of over 65% in size
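GFP signal (ex488/em500-530) from TGF-beta-stimulated HEPG2 CAGA-GFP cells, 500 pg/mL final, 18 h at 37 degrees C in DMEM plus 1% FBS, normalized to unstimulated and DMSO-stimulated controls.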
DT40 TDP1 no CPT: qHTS for Inhibitors of human tyrosyl-DNA phosphodiesterase 1 (TDP1): qHTS in cells in absence of CPT. DT40 Tdp1-/- hTDP1 cells, no CPT, ATP luminescence, 48 h. Potency, µM (top dose mostly 46.2 µM), inactives show at the highest dose activity change, negative = growth inhibition, hits mostly inhibitors. hit rate 15% among 420,000; also: potency is read from the fitted curve at half-maximal effect; % is scaled to controls: 0 for no effect and ±100 for the full control effect; nearly all actives have a fitted effect of over 55% in size
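Compound effects on proliferation are scored in DT40 Tdp1-/-;hTDP1 cells in the absence of CPT. ATP levels (CellTiter-Glo luminescence) are recorded after a ≥48 hr, 37 °C incubation.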
Active calls of the source: *. Unless noted, calls follow the shape of the dose curve; as a rule, active = well fitted curve in the direction sought with a large enough effect; inconclusive = small, poorly fitted or top-dose-only effect, or another doubt; inactive = no such curve, though single readings can be large; an effect the other way counts as inactive or inconclusive.

Results for CN(C)S(=O)(=O)c1cccc(NC(=O)c2ccc3c(c2)OCCO3)c1 ?
S-ASM inh: 0%; IL1B secr inh: -3; HepG2 tox: -18%; DT40 TDP1 CPT: 15µM*; TGFb SMAD3 inh: 0%; DT40 TDP1 no CPT: 15µM*

What do the screens show for `COc1cccc(-c2cncnc2NCc2ccc(OC)cc2OC)c1`?
DT40 TDP1 CPT: inconclusive; DT40 TDP1 no CPT: 16µM*

How did C/C(=N\NC(=O)CSCc1ccccc1Cl)c1cc(O)ccc1O do in these assays?
S-ASM inh: -8%; IL1B secr inh: 40; HepG2 tox: -29%; DT40 TDP1 CPT: 6.5µM*; TGFb SMAD3 inh: -18%; DT40 TDP1 no CPT: 5.2µM*

Results for O=C(Cc1cccs1)Nc1cccc(-c2nnc(-c3ccco3)o2)c1 ?
S-ASM inh: -2%; IL1B secr inh: inconclusive; HepG2 tox: -15%; DT40 TDP1 CPT: 16µM*; TGFb SMAD3 inh: -5%; DT40 TDP1 no CPT: 12µM*

Results for Cc1c(C(=O)Nc2ccncc2)oc2ccccc12 ?
S-ASM inh: -2%; IL1B secr inh: 3; HepG2 tox: -34%; DT40 TDP1 CPT: 21µM*; TGFb SMAD3 inh: 3%; DT40 TDP1 no CPT: 21µM*

Results for C/C=C/C(=O)Nc1cccc(C2=NOC3(C2)C[C@@H](C(N)=O)N(C(=O)C(c2ccccc2)c2ccccc2)C3)c1 (stereo partly specified) ?
S-ASM inh: -4%; IL1B secr inh: 15; HepG2 tox: 5%; DT40 TDP1 CPT: inconclusive; TGFb SMAD3 inh: -13%; DT40 TDP1 no CPT: inconclusive

Results for Cc1ccc(COC(=O)CCCN=C2NS(=O)(=O)c3ccccc32)cc1 ?
S-ASM inh: -2%; IL1B secr inh: 15; HepG2 tox: -20%; DT40 TDP1 CPT: -27%; TGFb SMAD3 inh: inconclusive; DT40 TDP1 no CPT: inconclusive

What do the screens show for `COc1cc2c(c(OC)c1OC)-c1ccc(OC)c(=O)cc1[C@@H](N(C)CC#CCO)CC2`?
S-ASM inh: 0%; IL1B secr inh: 48; HepG2 tox: -5%; DT40 TDP1 CPT: 0.21µM*; TGFb SMAD3 inh: -26%; DT40 TDP1 no CPT: 0.18µM*

How did COc1ccc(N(CC(=O)Nc2cccc(C)c2)S(=O)(=O)c2c(C)noc2C)cc1 do in these assays?
S-ASM inh: -1%; IL1B secr inh: 8; HepG2 tox: -16%; DT40 TDP1 CPT: inconclusive; TGFb SMAD3 inh: 5%; DT40 TDP1 no CPT: 2.9µM*

Results for S=C(Nc1ccc(Oc2ccccc2)cc1)NC1CCCCC1 ?
S-ASM inh: -2%; IL1B secr inh: -15; HepG2 tox: -24%; DT40 TDP1 CPT: 26µM*; TGFb SMAD3 inh: inconclusive; DT40 TDP1 no CPT: inconclusive

Results for O=c1oc(-c2cccs2)nc2c1cnn2-c1ccccc1 ?
S-ASM inh: 191%; IL1B secr inh: -6; HepG2 tox: -19%; DT40 TDP1 CPT: inconclusive; TGFb SMAD3 inh: 0%; DT40 TDP1 no CPT: inconclusive

What do the screens show for `CN(C)S(=O)(=O)N1CCC(Oc2ccc(C(=O)NC3Cc4ccccc4C3)cc2)CC1`?
S-ASM inh: 0%; IL1B secr inh: 17; HepG2 tox: -30%; DT40 TDP1 CPT: inconclusive; TGFb SMAD3 inh: inconclusive; DT40 TDP1 no CPT: 16µM*

How did OCC[C@H]1C[C@H](O)[C@@H](O)[C@]2(CCCc3ccccc3O2)O1 do in these assays?
S-ASM inh: 1%; IL1B secr inh: 13; HepG2 tox: 29%; DT40 TDP1 CPT: 12%; TGFb SMAD3 inh: 11%; DT40 TDP1 no CPT: 5%

How did O=C(Nc1cnccn1)Nc1ccccc1F do in these assays?
S-ASM inh: -2%; IL1B secr inh: 16; HepG2 tox: 4%; DT40 TDP1 CPT: 3%; TGFb SMAD3 inh: 0%; DT40 TDP1 no CPT: 3%

Results for CC(=O)c1cccc(OCC(=O)Nc2ccccc2N2CCOCC2)c1 ?
S-ASM inh: 0%; IL1B secr inh: inconclusive; HepG2 tox: 0%; DT40 TDP1 CPT: 18µM*; TGFb SMAD3 inh: 11%; DT40 TDP1 no CPT: inconclusive

How did Cc1cc(=O)oc(C)c1C(=O)Nc1cccnc1Cl do in these assays?
S-ASM inh: 0%; IL1B secr inh: -6; HepG2 tox: 22%; DT40 TDP1 CPT: 2%; TGFb SMAD3 inh: -4%; DT40 TDP1 no CPT: 1%

What do the screens show for `CN(CCOc1ccc(C[C@H](Nc2ccccc2C(=O)c2ccccc2)C(=O)O)cc1)c1ccccn1`?
DT40 TDP1 CPT: 1%; DT40 TDP1 no CPT: -6%

How did COc1ccc(CN(C)C(=O)c2cccc(S(=O)(=O)N3CCc4ccccc43)c2)c(OC)c1 do in these assays?
S-ASM inh: 3%; IL1B secr inh: -22; HepG2 tox: -1%; DT40 TDP1 CPT: 21µM*; TGFb SMAD3 inh: inconclusive; DT40 TDP1 no CPT: 15µM*

Results for O=C(COC(=O)/C=C/c1ccc(C(F)(F)F)cc1)NCC1CCCCC1 ?
S-ASM inh: 0%; IL1B secr inh: 6; HepG2 tox: -2%; DT40 TDP1 CPT: inconclusive; TGFb SMAD3 inh: -2%; DT40 TDP1 no CPT: inconclusive

Results for CCc1sc(C(=O)Nc2nc(C)cs2)cc1C ?
S-ASM inh: -1%; IL1B secr inh: -9; HepG2 tox: -19%; DT40 TDP1 CPT: inconclusive; TGFb SMAD3 inh: 2%; DT40 TDP1 no CPT: inconclusive

Results for CCn1ccc2cc(S(=O)(=O)N3CCC(C(=O)NCc4ccc(F)cc4)CC3)ccc21 ?
HepG2 tox: -5%; DT40 TDP1 CPT: inconclusive; TGFb SMAD3 inh: inconclusive; DT40 TDP1 no CPT: inconclusive

What do the screens show for `Cc1nn(-c2ccccc2)c(N)c1N=Nc1ccc(Cl)cc1`?
S-ASM inh: -22%; IL1B secr inh: -76*; HepG2 tox: -32%; DT40 TDP1 CPT: inconclusive; TGFb SMAD3 inh: inconclusive; DT40 TDP1 no CPT: inconclusive

What do the screens show for `CCOc1ccc(Sc2cc(C(=O)NCc3ccccc3Cl)c3ccccc3n2)cc1`?
HepG2 tox: -23%; DT40 TDP1 CPT: inconclusive; TGFb SMAD3 inh: 0%; DT40 TDP1 no CPT: 13µM*

Results for COc1ccc(-c2noc(Cn3cc(S(=O)(=O)N4CCCC4)ccc3=O)n2)cc1 ?
S-ASM inh: -2%; IL1B secr inh: 8; HepG2 tox: -35%; DT40 TDP1 CPT: 2%; TGFb SMAD3 inh: 5%; DT40 TDP1 no CPT: 1%
